Drawing on PubChem BioAssay (EPA / NIEHS), this text covers outcome and AC50 for 14 molecules.

Several values for one entry are separate records, joined by “and”; a condition that tells them apart may be missing. Equal entries are not always repeated. More than one record can exist for a structure, and the calls need not agree. Activity calls are given as the source filed them. How the source made its calls: active means hit-call score of the fitted dose curve at least 0.9, where 1 is the maximum; inactive means score below 0.9.

Read-out in one test: Matrix Metallopeptidase 3 (MMP3), MMP3 (gene 4314)
In words: BSK_BF4T_MMP3: BioMAP Diversity Plus: BF4T Assay for Matrix Metallopeptidase 3 (MMP3) Biomarker Activity (AID 2284271). The settings on record: primary human bronchial epithelial cells with fibroblasts. The method in brief:
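Co-culture of human bronchial epithelial cells and dermal fibroblasts dosed 24 h; MMP-3 measured by ELISA, positive-direction fit versus DMSO. Cytotoxicity tracked by SRB total-protein staining (560 nm) in parallel cultures.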
Take `O=S(=O)(F)C(F)(F)C(F)(F)C(F)(F)C(F)(F)C(F)(F)C(F)(F)C(F)(F)C(F)(F)F`: the result was inactive.
Same read-out and setting: the value for `FC(F)(F)C(F)(C(F)(F)F)C(F)(F)C(F)(F)CC1CO1` (stereo unspecified) was “inactive”.
Same read-out and setting: to `O=C(O)C(F)(F)C(F)(F)C(=O)O` belongs “inactive”.
On the same count and under the same terms, the value for `OCC(F)(F)OC(F)(F)C(F)(F)OC(F)(F)C(F)(F)OC(F)(F)CO` was “inactive”; that for `NC(=O)C(F)(F)C(F)(F)F` was “inactive”.
As for `COC(=O)C(F)(F)C(F)(F)OC(F)(C(F)(F)F)C(F)(F)OC(F)=C(F)F` (stereo unspecified), the result was inactive.
Still for that read-out and setting: to `C=CC(=O)OCC(F)(F)C(F)F` belongs “inactive”; to `O=C(O)C(F)(OC(F)(F)C(F)(F)C(F)(F)F)C(F)(F)F` (stereo unspecified), “inactive”.
On the same count and under the same terms, to `O=C(O)C(F)(F)OC(F)(F)C(F)(F)OC(F)(F)F` belongs “inactive”; to `OCC(F)(F)OC(F)(F)C(F)(F)OC(F)(F)C(F)(F)OC(F)(F)F`, “inactive”.
Still for that read-out and setting: the value for `O=C(O)C(F)(F)OC(F)(F)C(F)(F)OC(F)(F)C(=O)O` was “inactive”; that for `CC(O)C(F)(F)C(F)(F)F` (stereo unspecified) was “inactive”.
As for `OCC(F)(F)OC(F)(F)C(F)(F)OC(F)(F)CO`, the outcome was inactive.
As for `O=C(O)C=CC(F)(C(F)(F)F)C(F)(F)F`, the outcome was inactive.

Read-out in another test: Tissue plasminogen activator (tPA), PLAT (gene 5327)
In words: BSK_BF4T_tPA: BioMAP Diversity Plus: BF4T Assay for Tissue plasminogen activator (tPA) Biomarker Activity (AID 2284272). The settings on record: primary human bronchial epithelial cells with fibroblasts. The method in brief: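 tPA level quantified by ELISA at 24 h post-treatment in bronchial epithelial/dermal fibroblast co-cultures, gain of signal scored against DMSO baseline. Parallel cultures stained with 0.1% SRB (560 nm) to flag overt cytotoxicity.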
On to `O=S(=O)(F)C(F)(F)C(F)(F)C(F)(F)C(F)(F)C(F)(F)C(F)(F)C(F)(F)C(F)(F)F`, for which the result was inactive.
Still for that read-out and setting: the value for `FC(F)(F)C(F)(C(F)(F)F)C(F)(F)C(F)(F)CC1CO1` (stereo unspecified) was “inactive”; that for `O=C(O)C(F)(F)C(F)(F)C(=O)O` was “inactive”.
As for `OCC(F)(F)OC(F)(F)C(F)(F)OC(F)(F)C(F)(F)OC(F)(F)CO`, the AC50 was 30 µM (active) and 24 µM (active).
Take `NC(=O)C(F)(F)C(F)(F)F`: the result was inactive.
The same measure, in the same setting: the value for `COC(=O)C(F)(F)C(F)(F)OC(F)(C(F)(F)F)C(F)(F)OC(F)=C(F)F` (stereo unspecified) was “inactive”.
Regarding `C=CC(=O)OCC(F)(F)C(F)F`, the AC50 is 30 µM (active) and 29.3 µM (active).
`O=C(O)C(F)(OC(F)(F)C(F)(F)C(F)(F)F)C(F)(F)F` (stereo unspecified): the outcome was inactive.
Regarding `O=C(O)C(F)(F)OC(F)(F)C(F)(F)OC(F)(F)F`, the result was inactive.
Regarding `OCC(F)(F)OC(F)(F)C(F)(F)OC(F)(F)C(F)(F)OC(F)(F)F`, the outcome was inactive.
Turning to `O=C(O)C(F)(F)OC(F)(F)C(F)(F)OC(F)(F)C(=O)O`, the outcome was inactive.
Same read-out and setting: to `CC(O)C(F)(F)C(F)(F)F` (stereo unspecified) belongs “inactive”; to `OCC(F)(F)OC(F)(F)C(F)(F)OC(F)(F)CO`, “inactive”; to `O=C(O)C=CC(F)(C(F)(F)F)C(F)(F)F`, “inactive”.

Read-out in another test: Plasminogen Activator Inhibitor-1 (PAI1), SERPINE1 (gene 5054)
Description: BSK_BF4T_PAI1: BioMAP Diversity Plus: BF4T Assay for Plasminogen Activator Inhibitor-1 (PAI1) Biomarker Activity (AID 2284273). The settings on record: primary human bronchial epithelial cells with fibroblasts. The method in brief:
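Co-culture of human bronchial epithelial cells and dermal fibroblasts exposed to compound for 24 h. PAI-1 measured by ELISA; activity fitted in positive direction versus DMSO. Parallel SRB staining assessed overt cytotoxicity.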
Consider `O=S(=O)(F)C(F)(F)C(F)(F)C(F)(F)C(F)(F)C(F)(F)C(F)(F)C(F)(F)C(F)(F)F`, for which the result was inactive.
On the same count and under the same terms, the value for `FC(F)(F)C(F)(C(F)(F)F)C(F)(F)C(F)(F)CC1CO1` (stereo unspecified) was “inactive”; that for `O=C(O)C(F)(F)C(F)(F)C(=O)O` was “inactive”; that for `OCC(F)(F)OC(F)(F)C(F)(F)OC(F)(F)C(F)(F)OC(F)(F)CO` was “inactive”.
Same read-out and setting: to `NC(=O)C(F)(F)C(F)(F)F` belongs “inactive”; to `COC(=O)C(F)(F)C(F)(F)OC(F)(C(F)(F)F)C(F)(F)OC(F)=C(F)F` (stereo unspecified), “inactive”.
Same read-out and setting: the value for `C=CC(=O)OCC(F)(F)C(F)F` was “inactive”; that for `O=C(O)C(F)(OC(F)(F)C(F)(F)C(F)(F)F)C(F)(F)F` (stereo unspecified) was “inactive”; that for `O=C(O)C(F)(F)OC(F)(F)C(F)(F)OC(F)(F)F` was “inactive”.
On to `OCC(F)(F)OC(F)(F)C(F)(F)OC(F)(F)C(F)(F)OC(F)(F)F`, for which the half-maximal activity concentration (AC50) was 25.6 µM (active) and the result was inactive.
For `O=C(O)C(F)(F)OC(F)(F)C(F)(F)OC(F)(F)C(=O)O`, the result was inactive.
In the case of `CC(O)C(F)(F)C(F)(F)F` (stereo unspecified), the outcome was inactive.
On to `OCC(F)(F)OC(F)(F)C(F)(F)OC(F)(F)CO`, for which the result was inactive.
In the case of `O=C(O)C=CC(F)(C(F)(F)F)C(F)(F)F`, the result was inactive.

Read-out in another test: urokinase Plasminogen Activator (uPA), PLAU (gene 5328)
In words: BSK_BF4T_uPA: BioMAP Diversity Plus: BF4T Assay for urokinase Plasminogen Activator (uPA) Biomarker Activity (AID 2284275). The settings on record: primary human bronchial epithelial cells with fibroblasts. The procedure, abridged:
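Co-culture of human bronchial epithelial cells and dermal fibroblasts; uPA quantified by ELISA 24 hours after dosing, fitted relative to DMSO. Parallel SRB total-protein staining assessed overt cytotoxicity.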
In the case of `O=S(=O)(F)C(F)(F)C(F)(F)C(F)(F)C(F)(F)C(F)(F)C(F)(F)C(F)(F)C(F)(F)F`, the outcome was inactive.
Turning to `FC(F)(F)C(F)(C(F)(F)F)C(F)(F)C(F)(F)CC1CO1` (stereo unspecified), the outcome was inactive.
The same measure, in the same setting: to `O=C(O)C(F)(F)C(F)(F)C(=O)O` belongs “inactive”; to `OCC(F)(F)OC(F)(F)C(F)(F)OC(F)(F)C(F)(F)OC(F)(F)CO`, “inactive”; to `NC(=O)C(F)(F)C(F)(F)F`, “inactive”.
On the same count and under the same terms, to `COC(=O)C(F)(F)C(F)(F)OC(F)(C(F)(F)F)C(F)(F)OC(F)=C(F)F` (stereo unspecified) belongs “inactive”.
Regarding `C=CC(=O)OCC(F)(F)C(F)F`, the result was inactive.
Turning to `O=C(O)C(F)(OC(F)(F)C(F)(F)C(F)(F)F)C(F)(F)F` (stereo unspecified), the result was inactive.
As to `O=C(O)C(F)(F)OC(F)(F)C(F)(F)OC(F)(F)F`, the result was inactive.
The same measure, in the same setting: to `OCC(F)(F)OC(F)(F)C(F)(F)OC(F)(F)C(F)(F)OC(F)(F)F` belongs “inactive”; to `O=C(O)C(F)(F)OC(F)(F)C(F)(F)OC(F)(F)C(=O)O`, “inactive”.
Take `CC(O)C(F)(F)C(F)(F)F` (stereo unspecified): the outcome was inactive.
For `OCC(F)(F)OC(F)(F)C(F)(F)OC(F)(F)CO`, the outcome was inactive.
As to `O=C(O)C=CC(F)(C(F)(F)F)C(F)(F)F`, the result was inactive.

Read-out in the next test: Matrix Metallopeptidase 9 (MMP9), MMP9 (gene 4318)
In words: BSK_BF4T_MMP9: BioMAP Diversity Plus: BF4T Assay for Matrix Metallopeptidase 9 (MMP9) Biomarker Activity (AID 2284276). The settings on record: primary human bronchial epithelial cells with fibroblasts. The method in brief:
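Co-culture of human bronchial epithelial cells and dermal fibroblasts dosed for 24 h; MMP-9 quantified by ELISA and fitted upward versus DMSO. Cytotoxicity monitored in parallel cultures by SRB total-protein staining at the biomarker time point.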
Regarding `O=S(=O)(F)C(F)(F)C(F)(F)C(F)(F)C(F)(F)C(F)(F)C(F)(F)C(F)(F)C(F)(F)F`, the outcome was inactive.
Regarding `FC(F)(F)C(F)(C(F)(F)F)C(F)(F)C(F)(F)CC1CO1` (stereo unspecified), the outcome was inactive.
Same read-out and setting: the value for `O=C(O)C(F)(F)C(F)(F)C(=O)O` was “inactive”; that for `OCC(F)(F)OC(F)(F)C(F)(F)OC(F)(F)C(F)(F)OC(F)(F)CO` was “inactive”; that for `NC(=O)C(F)(F)C(F)(F)F` was “inactive”.
Same read-out and setting: the value for `COC(=O)C(F)(F)C(F)(F)OC(F)(C(F)(F)F)C(F)(F)OC(F)=C(F)F` (stereo unspecified) was “inactive”; that for `C=CC(=O)OCC(F)(F)C(F)F` was “inactive”; that for `O=C(O)C(F)(OC(F)(F)C(F)(F)C(F)(F)F)C(F)(F)F` (stereo unspecified) was “inactive”.
On the same count and under the same terms, the value for `O=C(O)C(F)(F)OC(F)(F)C(F)(F)OC(F)(F)F` was “inactive”.
With `OCC(F)(F)OC(F)(F)C(F)(F)OC(F)(F)C(F)(F)OC(F)(F)F`, the outcome was inactive.
Still for that read-out and setting: the value for `O=C(O)C(F)(F)OC(F)(F)C(F)(F)OC(F)(F)C(=O)O` was “inactive”; that for `CC(O)C(F)(F)C(F)(F)F` (stereo unspecified) was “inactive”; that for `OCC(F)(F)OC(F)(F)C(F)(F)OC(F)(F)CO` was “inactive”.
In the case of `O=C(O)C=CC(F)(C(F)(F)F)C(F)(F)F`, the outcome was inactive.
